The entries come from a sample that favours hits as a whole.
Cruzain noTriton: blocks cruzain activity in detergent-free assay; P25779; purified cruzain, Z-FR-AMC fluorescence, no detergent; Potency, µM, inactives show max response, negative = inhibition, usual class: inhibitors; 200,000 compounds, 2.3% hits;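 note: plate controls were enzyme without inhibitor for no effect and buffer without enzyme for full effect; nearly all actives have a fitted effect of over 40% in size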
Target sequence (P25779 123-467 limits assumed): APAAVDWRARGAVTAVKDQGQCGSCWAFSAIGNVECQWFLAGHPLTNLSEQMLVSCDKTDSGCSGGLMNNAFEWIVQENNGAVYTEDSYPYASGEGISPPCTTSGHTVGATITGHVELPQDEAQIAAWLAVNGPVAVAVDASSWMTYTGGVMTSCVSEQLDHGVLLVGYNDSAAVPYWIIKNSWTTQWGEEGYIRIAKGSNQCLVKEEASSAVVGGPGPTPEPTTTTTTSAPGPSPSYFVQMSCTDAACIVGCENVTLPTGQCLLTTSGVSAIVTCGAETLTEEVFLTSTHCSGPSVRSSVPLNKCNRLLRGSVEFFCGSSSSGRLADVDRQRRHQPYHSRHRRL
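Purified cruzain at 1.5 nM, pre-incubated 15 min with compound at room temperature in 100 mM sodium acetate pH 5.5, 5 mM DTT, 0.00005% Triton X-100. Reaction started with 2 uM Z-FR-AMC; AMC fluorescence increase over 60 s gives rate.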
Cruzain inh Det: inhibitors of Trypanosoma cruzi cruzain with detergent; Potency, µM, without a hit: max response, negative = inhibition, most hits filed as inhibitors; purified cruzain, Z-FR-AMC fluorescence, 0.01% Triton; AID 1478; 200,000 compounds, 0.43% hits;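 note: plate controls were neutral wells for no effect and buffer without enzyme for full effect; nearly all actives have a fitted effect of over 40% in size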
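Compounds were screened in titration against cruzain (1.5 nM) with 0.01% Triton X-100 to counter colloidal aggregation. Activity was the AMC fluorescence increase over 60 s after adding 2 uM Z-FR-AMC at pH 5.5.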
FBPA Giardia inh: inhibitors of Giardia lamblia fructose-1,6-bisphosphate aldolase; A8B2U2; purified Giardia FBPA; Potency, µM (top dose mostly 59.6 µM), for the others: at the highest dose activity, negative = inhibition, usual class: inhibitors; 290,000 compounds, 0.71% hits; note: nearly all actives have a fitted effect of over 55% in size
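40 nM FBPA preincubated 10 min at RT with compound (up to 57.5 uM final), then substrate plus GAPDH/TPI/NAD/arsenate coupling and diaphorase/resazurin added. Fluorescence read after 20 min at RT, 525/598 nm.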
The depositor's hits bear a star; [ ] = remark or other dose. Calls come from the whole dose curve; as a rule, active = well fitted curve in the direction sought with a large enough effect; inconclusive = small, poorly fitted or top-dose-only effect, or another doubt; inactive = no such curve, though single readings can be large; an effect the other way counts as inactive or inconclusive. Unless noted, % is set by controls: 0 for no effect and ±100 for the full control effect; potency is the fitted concentration of half-maximal effect.

CCc1ccc(C2c3[nH]c4ccccc4c3CCN2C(=O)c2cc[n+]([O-])cc2)cc1 (stereo not given) was read as FBPA Giardia inh 0%.
For Cc1ccc(-c2nnn(CC(=O)N(c3ccccc3)C(C(=O)NC3CCCC3)c3ccco3)n2)o1 (stereo not given) the results were Cruzain noTriton 10µM*, Cruzain inh Det 1% and FBPA Giardia inh 6%.
CC1=C(c2ccc(C)c(C)c2)S(=O)(=O)N(Cc2ccc(C(=O)NCc3ccccc3F)cc2)C1=O was read as Cruzain noTriton 25µM* and Cruzain inh Det -3%.
`N#Cc1ccc(CSc2nc3c(c(=O)[nH]2)CCCC3)cc1` gave Cruzain noTriton -6% and Cruzain inh Det -3%.
For Cc1ccc(NC(=O)Cn2c(O)c(N=NC(=O)c3ccncc3)c3ccccc32)cc1 the results were FBPA Giardia inh -6%.
CCN1CCCC1Cn1cnc2c([nH]c3ccc(C)cc32)c1=O (stereo not given) was read as Cruzain noTriton -18%, Cruzain inh Det -8% and FBPA Giardia inh -10%.
COc1ccc(-c2nc3sc(CCNC(=O)c4ccc(C(C)(C)C)cc4)c(C)n3n2)cc1 was read as Cruzain noTriton -23% and Cruzain inh Det 3%.
CSc1nc2n(n1)C(c1cccc(F)c1)C(C(=O)Nc1ccc(C)cc1C)=C(C)N2 (stereo not given) was read as Cruzain noTriton 10µM*, Cruzain inh Det 8% and FBPA Giardia inh 8%.
Screening COc1ccc(OC)c(NC(=O)CSc2cn(CC(=O)N3CCOCC3)c3ccccc23)c1 returned Cruzain noTriton 23% and Cruzain inh Det -2%.
Cc1ccc(C(C)(C)C)c(OCCCn2ccnc2)c1 was read as Cruzain noTriton -4%, Cruzain inh Det 0% and FBPA Giardia inh inconclusive.
For O=C(COc1ccc2ccccc2c1)Nc1cccc(C(=O)Nc2ccccc2C(=O)O)c1 the results were Cruzain noTriton inconclusive, Cruzain inh Det 32µM* and FBPA Giardia inh 8%.
Screening Cc1nn(-c2ccccc2)c(-n2cccc2)c1C(=O)NCCc1ccc(Cl)cc1 returned Cruzain noTriton -4% and Cruzain inh Det -7%.
`Cc1ccc2nc(/C(C#N)=C/c3ccc(-c4cccc(Cl)c4)o3)[nH]c2c1` gave Cruzain noTriton 13µM* and Cruzain inh Det inconclusive.
For CC(=O)NC(=S)Nc1ccc(NC(=O)c2cccs2)cc1 the results were Cruzain noTriton -10%, Cruzain inh Det 1% and FBPA Giardia inh -4%.
C=CCCC(=O)Nc1nc(C)c(-c2csc(Nc3cccc(OC)c3)n2)s1 was read as Cruzain noTriton 16µM*, Cruzain inh Det -5% and FBPA Giardia inh 0%.
Screening COC1=C(OC)C(=O)c2ccccc2C1=O returned Cruzain noTriton 3%, Cruzain inh Det -2% and FBPA Giardia inh -18%.
COc1ccc(OC)c(CNS(=O)(=O)c2c(C(=O)N3CCC(C)CC3)c(C)n(C)c2C)c1 was read as Cruzain noTriton -5% and Cruzain inh Det 0%.
`Cn1cnc2c(=O)oc3ccc(S(=O)(=O)Nc4ccc(F)cc4)cc3c21` gave Cruzain noTriton 22% and Cruzain inh Det -2%.
For N[C@@H](Cn1ccc(=O)n(Cc2ccccc2C(=O)O)c1=O)C(=O)O the results were Cruzain noTriton 9%, Cruzain inh Det -4% and FBPA Giardia inh inconclusive.
`CCCCOC(=O)c1ccc(-c2ccc(/C=N/NC(=S)NCC)o2)cc1` gave Cruzain noTriton 25µM*, Cruzain inh Det 7% and FBPA Giardia inh -9%.
Screening O=C(O)c1ccc(NC(=S)NC(NC(=O)c2ccco2)C(Cl)(Cl)Cl)cc1 (stereo not given) returned Cruzain noTriton 9%, Cruzain inh Det -5% and FBPA Giardia inh -7%.
`CC1Cc2ccccc2N1C(=O)CSc1ccccc1` (stereo not given) gave Cruzain noTriton -7%, Cruzain inh Det -1% and FBPA Giardia inh 0%.
`CC(=O)NCCNc1ncncc1-c1ccc(N(C)C)cc1` gave Cruzain noTriton -4%, Cruzain inh Det -1% and FBPA Giardia inh -16%.
O=C(NCc1ccccc1)C(=O)Nc1c2c(nn1-c1ccccc1)CSC2 was read as Cruzain noTriton inconclusive and Cruzain inh Det -2%.
Screening Cc1cccc(NC(=O)c2nc[nH]c2C(=O)Nc2ccccc2[N+](=O)[O-])c1 returned Cruzain noTriton 10µM*, Cruzain inh Det -1% and FBPA Giardia inh -7%.
For O=C(NC(=S)Nn1cnc2c(cnn2-c2ccccc2)c1=O)c1ccc(Cl)cc1 the results were Cruzain noTriton 2%, Cruzain inh Det -3% and FBPA Giardia inh 27%.
For Cc1ccccc1NC(=O)COC(=O)/C=C/c1cccc(C(F)(F)F)c1 the results were Cruzain noTriton 25µM*, Cruzain inh Det 0% and FBPA Giardia inh 6%.
For CCc1cc(C(C)=O)c(O)cc1OCCCCCC(C)(C)c1nn[nH]n1 the results were Cruzain noTriton inconclusive, Cruzain inh Det -24% and FBPA Giardia inh inconclusive.

Compound activity from PubChem BioAssay.
